Results as given in PubChem BioAssay AID1159580 (chemical genetic matrix, 2015).
Among all 5,500 compounds or so, about 2,000 (36%) were called active. Another 18% or so got no clear call; they are omitted. Cut-off read from the data, not from the text of the source: active = normalized growth mostly below about 0.91 (no sharp cut-off); inconclusive = no clear call, values can overlap the other calls; inactive = mostly above about 0.92. This is one part of the list.

Experiment: chemical genetic growth profiling, strain panel (AID 1159580);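 note: tested at 20 µM; growth read once vehicle control cultures reached saturation at 30 °C; 1 = growth at the plate median or of vehicle wells; lower values mean less growth of the strain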
Details: growth OD

Measured: normalized growth

CC1(C)S[C@@H]2[C@H](NC(=O)[C@H](N)c3ccccc3)C(=O)N2[C@H]1C(=O)O
inactive: S. cerevisiae deletion strains, locus YJR043C, strain POL32, active compounds read low 1 | S. cerevisiae deletion strains, locus YJR066W, strain TOR1, active compounds read low 0.981 | S. cerevisiae deletion strains, locus YKL009W, strain mrt4, active compounds read low 1.01 | S. cerevisiae deletion strains, locus YKL068W, active compounds read low 1 | S. cerevisiae deletion strains, locus YKL085W, strain MDH1 (second series), active compounds read low 1.01 | S. cerevisiae deletion strains, locus YKL085W, strain MDH1, active compounds read low 1.01 | S. cerevisiae deletion strains, locus YKL160W, strain elf1, active compounds read low 0.93 | S. cerevisiae deletion strains, locus YKL190W, strain CNB1, active compounds read low 1.01 | S. cerevisiae deletion strains, locus YKR001C, strain vps1, active compounds read low 0.991 | S. cerevisiae deletion strains, locus YKR026C, strain gcn3, active compounds read low 0.972 | S. cerevisiae deletion strains, locus YKR091W, strain srl3, active compounds read low 0.962 | S. cerevisiae deletion strains, locus YLL001W, strain dnm1, active compounds read low 1 | S. cerevisiae deletion strains, locus YLL026W, active compounds read low 0.966 | S. cerevisiae deletion strains, locus YLL041C, strain sdh2, active compounds read low 0.976 | S. cerevisiae deletion strains, locus YLR027C, strain aat2, active compounds read low 0.983 | S. cerevisiae deletion strains, locus YLR039C, strain RIC1, active compounds read low 0.993 | S. cerevisiae deletion strains, locus YLR058C, strain SHM2, active compounds read low 1.01 | S. cerevisiae deletion strains, locus YLR102C, strain apc9, active compounds read low 0.997 | S. cerevisiae deletion strains, locus YLR113W, strain HOG1, active compounds read low 1.04 | S. cerevisiae deletion strains, locus YLR221C, strain rsa3, active compounds read low 1.02 | S. cerevisiae deletion strains, locus YLR258W, strain gsy2, active compounds read low 0.981 | S. cerevisiae deletion strains, locus YLR262C, strain YPT6 (second series), active compounds read low 0.983 | S. cerevisiae deletion strains, locus YLR262C, strain YPT6, active compounds read low 1.08 | S. cerevisiae deletion strains, locus YLR268W, strain sec22, active compounds read low 1.01 | S. cerevisiae deletion strains, locus YLR320W, strain mms22, active compounds read low 1 | S. cerevisiae deletion strains, locus YLR330W, strain CHS5, active compounds read low 1.01 | S. cerevisiae deletion strains, locus YLR342W, strain FKS1 (second series), active compounds read low 1.01 | S. cerevisiae deletion strains, locus YLR342W, strain FKS1, active compounds read low 0.985 | S. cerevisiae deletion strains, locus YLR357W, strain rsc2, active compounds read low 0.928 | S. cerevisiae deletion strains, locus YLR370C, strain arc18, active compounds read low 0.951 | S. cerevisiae deletion strains, locus YLR371W, strain rom2, active compounds read low 1 | S. cerevisiae deletion strains, locus YLR384C, strain iki3, active compounds read low 0.97 | S. cerevisiae deletion strains, locus YLR418C, strain cdc73, active compounds read low 0.998 | S. cerevisiae deletion strains, locus YML016C, strain PPZ1, active compounds read low 1.01 | S. cerevisiae deletion strains, locus YML032C, strain rad52, active compounds read low 0.994 | S. cerevisiae deletion strains, locus YML120C, strain ndi1, active compounds read low 0.995 | S. cerevisiae deletion strains, locus YML124C, strain tub3, active compounds read low 1 | S. cerevisiae deletion strains, locus YMR058W, strain fet3, active compounds read low 0.968 | S. cerevisiae deletion strains, locus YMR078C, strain ctf18, active compounds read low 1.01 | S. cerevisiae deletion strains, locus YMR125W, strain sto1, active compounds read low 0.964 | S. cerevisiae deletion strains, locus YMR129W, active compounds read low 0.967 | S. cerevisiae deletion strains, locus YMR205C, strain PFK2, active compounds read low 0.993 | S. cerevisiae deletion strains, locus YMR223W, strain ubp8, active compounds read low 1.01 | S. cerevisiae deletion strains, locus YMR231W, strain pep5, active compounds read low 0.985 | S. cerevisiae deletion strains, locus YMR307W, strain GAS1, active compounds read low 0.926 | S. cerevisiae deletion strains, locus YNL067W, strain RPL9B, active compounds read low 1.02 | S. cerevisiae deletion strains, locus YNL071W, strain lat1, active compounds read low 0.977 | S. cerevisiae deletion strains, locus YNL128W, strain TEP1, active compounds read low 1.03 | S. cerevisiae deletion strains, locus YNL183C, strain NPR1, active compounds read low 0.975 | S. cerevisiae deletion strains, locus YNL209W, strain ssb2, active compounds read low 0.956 | S. cerevisiae deletion strains, locus YNL233W, strain BNI4, active compounds read low 1.01 | S. cerevisiae deletion strains, locus YNL248C, strain rpa49, active compounds read low 0.907 | S. cerevisiae deletion strains, locus YNL250W, strain rad50, active compounds read low 0.998 | S. cerevisiae deletion strains, locus YNL271C, strain bni1, active compounds read low 1.03 | S. cerevisiae deletion strains, locus YNL298W, strain CLA4, active compounds read low 1.01 | S. cerevisiae deletion strains, locus YNL307C, strain MCK1, active compounds read low 1 | S. cerevisiae deletion strains, locus YNL322C, strain KRE1 (second series), active compounds read low 0.97 | S. cerevisiae deletion strains, locus YNR049C, strain mso1, active compounds read low 0.946 | S. cerevisiae deletion strains, locus YNR052C, strain pop2, active compounds read low 1 | S. cerevisiae deletion strains, locus YOL006C, strain TOP1, active compounds read low 1.04 | S. cerevisiae deletion strains, locus YOL012C, strain htz1 0.815 | S. cerevisiae deletion strains, locus YOL147C, strain pex11, active compounds read low 1.01 | S. cerevisiae deletion strains, locus YOR001W, strain rrp6, active compounds read low 1 | S. cerevisiae deletion strains, locus YOR061W, strain CKA2, active compounds read low 1.02 | S. cerevisiae deletion strains, locus YOR069W, strain VPS5, active compounds read low 1.01 | S. cerevisiae deletion strains, locus YOR070C, strain gyp1, active compounds read low 0.981 | S. cerevisiae deletion strains, locus YOR080W, strain dia2, active compounds read low 0.959 | S. cerevisiae deletion strains, locus YOR083W, strain WHI5, active compounds read low 0.917 | S. cerevisiae deletion strains, locus YOR106W, strain vam3, active compounds read low 0.914 | S. cerevisiae deletion strains, locus YOR136W, strain idh2, active compounds read low 0.995 | S. cerevisiae deletion strains, locus YOR144C, strain elg1, active compounds read low 0.998 | S. cerevisiae deletion strains, locus YOR184W, strain ser1, active compounds read low 0.999 | S. cerevisiae deletion strains, locus YOR231W, strain MKK1, active compounds read low 1.02 | S. cerevisiae deletion strains, locus YOR265W, strain rbl2, active compounds read low 0.962 | S. cerevisiae deletion strains, locus YOR270C, strain vph1, active compounds read low 0.951 | S. cerevisiae deletion strains, locus YOR290C, strain snf2, active compounds read low 0.92 | S. cerevisiae deletion strains, locus YOR316C, strain cot1, active compounds read low 1 | S. cerevisiae deletion strains, locus YPL051W, strain arl3, active compounds read low 0.947 | S. cerevisiae deletion strains, locus YPL055C, strain LGE1, active compounds read low 1.02 | S. cerevisiae deletion strains, locus YPL078C, strain atp4, active compounds read low 0.953 | S. cerevisiae deletion strains, locus YPL106C, strain sse1, active compounds read low 0.976 | S. cerevisiae deletion strains, locus YPL240C, strain hsp82, active compounds read low 0.974 | S. cerevisiae deletion strains, locus YPL256C, strain CLN2, active compounds read low 1.05 | S. cerevisiae deletion strains, locus YPR119W, strain clb2, active compounds read low 1.01 | S. cerevisiae deletion strains, locus YPR141C, strain kar3, active compounds read low 1 | S. cerevisiae deletion strains, locus YPR163C, strain tif3, active compounds read low 0.999 | S. cerevisiae deletion strains, locus YPR167C, strain met16, active compounds read low 1.02 | S. cerevisiae deletion strains, strain wtn01, active compounds read low 1.01 | S. cerevisiae strains, strain wild type, active compounds read low 1.02
